Laboratory results: PubChem BioAssay (Tox21)
“And” between values parts separate entries of the source, which are not always exact repeats. Equal entries are not always repeated. Records with an inconclusive call do not appear. The source made the active and inactive calls. Unless noted, the call rests on the fitted dose curve; in most records, active means well fitted curve in the direction sought with a large enough effect in the repeat runs; inconclusive means weak or mixed curves; inactive means no such curve, though single readings can be large; an effect the other way counts as inactive or inconclusive.

Key:
[1] = molecular target: Aryl hydrocarbon receptor (Homo sapiens) (UniProt P35869); test: qHTS assay to identify small molecule that activate the aryl hydrocarbon receptor (AhR) signaling pathway (AID 743085); further: nearly all actives have a fitted effect of over 15% in size; further: potency means the concentration at half of the fitted maximal effect;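 on activation: HG2L7.5c1 human HepG2 liver cells with stably integrated DRE-driven firefly reporter; series mostly up to about 70 µM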
How it was run: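 A multiplexed format paired cell viability (CellTiter-Fluor fluorescence) with AhR-dependent luciferase output (ONE-Glo luminescence) in the same wells of HepG2 DRE-luc cells after 24 h compound exposure at 37C.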

[2] = qHTS assay to identify small molecule that activate the aryl hydrocarbon receptor (AhR) signaling pathway - cell viability counter screen (AID 743086); further: nearly all actives have a fitted effect of over 45% in size; further: potency means the concentration at half of the fitted maximal effect
How it was run: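 HepG2-AhR-luc (HG2L7.5c1) cells, 4000/well, treated 24 h at 37 C with compound; viability measured as CellTiter-Fluor fluorescence after 30 min in the same wells as the luciferase read.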

[3] = molecular target: Peroxisome proliferator-activated receptor gamma (Homo sapiens) (UniProt P37231); test: qHTS assay to identify small molecule agonists of the peroxisome proliferator-activated receptor gamma (PPARg) signaling pathway (AID 743094; active means well fitted activation curve with a large enough effect in the signal ratio in the repeat runs, not every such curve was filed as active; the % refers to the signal ratio; further: potency means the concentration at half of the fitted maximal effect)
How it was run: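 GeneBLAzer PPARg UAS-bla HEK293H cells were plated, rested 5 h, then exposed to compounds for 17 h at 37C. Beta-lactamase activity was read by LiveBLAzer B/G FRET substrate fluorescence after 1 h at room temperature.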

[4] = qHTS assay to identify small molecule antagonists of the peroxisome proliferator-activated receptor gamma (PPARg) signaling pathway - cell viability counter screen (AID 743194); further: nearly all actives have a fitted effect of over 55% in size; further: potency means the concentration at half of the fitted maximal effect
How it was run: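 Cytotoxicity counter screen in PPARg-bla HEK293H cells, same wells as reporter assay. Compounds plus 50 nM rosiglitazone (final) for 17 h at 37 C, then viability read by CellTiter-Glo luminescence.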

[5] = qHTS assay for small molecule activators of the heat shock response signaling pathway - cell viability counter screen (AID 743209); further: nearly all actives have a fitted effect of over 50% in size; further: potency means the concentration at half of the fitted maximal effect
How it was run: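 HSE-bla HeLa cells plated overnight, then exposed to Tox21 compounds (23 nL in DMSO) for 5 h at 37 C. After the bla reporter read, CellTiter-Glo was added in the same wells and luminescence read after 30 min at room temperature.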

[6] = qHTS assay for small molecule activators of the heat shock response signaling pathway (AID 743210; active means well fitted activation curve with a large enough effect in the signal ratio in the repeat runs, with a control signal flat, not every such curve was filed as active; the % refers to the signal ratio; further: series mostly up to about 63 µM)
How it was run: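 HSE-bla HeLa cells (beta-lactamase reporter under heat shock response elements), plated overnight, then exposed to compounds 5 h at 37 C; LiveBLAzer B/G FRET substrate added, 2.5 h at room temperature, fluorescence intensity read.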

[7] = molecular target: Peroxisome proliferator-activated receptor delta (Homo sapiens) (UniProt Q03181); test: qHTS assay to identify small molecule agonists of the peroxisome proliferator-activated receptor delta (PPARd) signaling pathway (AID 743212; calls by dose curve; further: potency means the concentration at half of the fitted maximal effect)
How it was run: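 GeneBLAzer UAS-bla HEK293H cells carrying a PPARδ construct were exposed to compounds at 37 °C. Beta-lactamase activity was read by FRET fluorescence after 2 h at room temperature with LiveBLAzer B/G substrate.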

[8] = qHTS assay to identify small molecule antagonists of the peroxisome proliferator-activated receptor delta (PPARd) signaling pathway - cell viability counter screen (AID 743213); further: nearly all actives have a fitted effect of over 50% in size; further: potency means the concentration at half of the fitted maximal effect
How it was run: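 Viability counter-screen, qHTS format: PPARd-bla HEK293H, L165041 300 nM final, 17 h compound exposure at 37 C, CellTiter-Glo luminescence after 30 min RT.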

[9] = molecular target: Peroxisome proliferator-activated receptor delta (Homo sapiens) (UniProt Q03181); test: qHTS assay to identify small molecule antagonists of the peroxisome proliferator-activated receptor delta (PPARd) signaling pathway (AID 743215; active means well fitted inhibition curve with a large enough effect in the signal ratio in the repeat runs, not every such curve was filed as active; the % refers to the signal ratio;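 further: cells stimulated with agonist L165041 at 300 nM final during compound exposure; series mostly up to about 62 µM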)
How it was run: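 PPARd-bla HEK293H cells (UAS-bla reporter) preincubated 5 h, then given compound plus 300 nM final L165041 agonist for 17 h at 37 C. Beta-lactamase activity read by LiveBLAzer B/G FRET substrate fluorescence after 2 h at room temperature.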

[10] = molecular target: Bile acid receptor (Homo sapiens) (UniProt Q96RI1); test: qHTS assay to identify small molecule antagonists of the farnesoid-X-receptor (FXR) signaling pathway (AID 743217; active means well fitted inhibition curve with a large enough effect in the signal ratio in the repeat runs, not every such curve was filed as active; the % refers to the signal ratio)
How it was run: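 FXR-UAS-bla HEK 293T cells (beta-lactamase reporter) given compound plus chenodeoxycholic acid (50 uM final), 16 h at 37C. LiveBLAzer B/G FRET substrate added for 2 h at room temperature; fluorescence read.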

[11] = qHTS assay to identify small molecule agonists of the farnesoid-X-receptor (FXR) signaling pathway - cell viability counter screen (AID 743218); further: nearly all actives have a fitted effect of over 45% in size; further: potency means the concentration at half of the fitted maximal effect
How it was run: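 FXR-UAS-bla HEK 293T cells exposed to compounds for 16 h at 37C. Cytotoxicity read in the same wells by CellTiter-Glo luminescence after 30 min at room temperature, following the beta-lactamase FRET read.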

[12] = molecular target: Bile acid receptor (Homo sapiens) (UniProt Q96RI1); test: qHTS assay to identify small molecule agonists of the farnesoid-X-receptor (FXR) signaling pathway (AID 743220; active means well fitted activation curve with a large enough effect in the signal ratio in the repeat runs, not every such curve was filed as active; the % refers to the signal ratio)
How it was run: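 Beta-lactamase reporter under UAS control in GeneBLAzer FXR HEK 293T cells (5000/well) measured with LiveBLAzer FRET substrate after 2 h at room temperature. Compound exposure lasted 16 h at 37C.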

[13] = qHTS assay to identify small molecule antagonists of the farnesoid-X-receptor (FXR) signaling pathway - cell viability counter screen (AID 743221; active means well fitted cell-killing curve with a large enough effect in the repeat runs, not every such curve was filed as active; further: nearly all actives have a fitted effect of over 50% in size; further: potency means the concentration at half of the fitted maximal effect)
How it was run: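 Cytotoxicity is taken from ATP luminescence (CellTiter-Glo, 30 min, room temperature) in FXR-bla HEK 293T cells previously incubated 16 h at 37 C with compound and chenodeoxycholic acid at 50 uM final.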

[14] = molecular target: Vitamin D3 receptor (Homo sapiens) (UniProt P11473); test: qHTS assay to identify small molecule agonists of the vitamin D receptor (VDR) signaling pathway (AID 743222; calls by dose curve)
How it was run: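 VDR-bla cells plated 4 h at 37 C, then exposed to compounds for 16 h at 37 C. Beta-lactamase reporter activity measured by fluorescence after 2 h room-temperature loading with LiveBLAzer B/G FRET substrate.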

[15] = molecular target: Vitamin D3 receptor (Homo sapiens) (UniProt P11473); test: qHTS assay to identify small molecule antagonists of the vitamin D receptor (VDR) signaling pathway (AID 743223; active means well fitted inhibition curve with a large enough effect in the signal ratio in the repeat runs, not every such curve was filed as active; the % refers to the signal ratio)
How it was run: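 Quantitative HTS in VDR-bla reporter cells stimulated with 1alpha,25-dihydroxyvitamin D3, 3 nM final. Compound exposure 16 h, 37C, 5% CO2. Read-out: beta-lactamase FRET substrate fluorescence, 2 h RT.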

[16] = qHTS assay to identify small molecule agonists of the vitamin D receptor (VDR) signaling pathway - cell viability counter screen (AID 743224); further: nearly all actives have a fitted effect of over 50% in size; further: potency means the concentration at half of the fitted maximal effect
How it was run: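 VDR-bla cells, 4 h after plating, exposed to compounds for 16 h at 37C; viability then read in the same wells as CellTiter-Glo luminescence after 30 min at room temperature, following the bla FRET read.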

[17] = qHTS assay for small molecule agonists of the antioxidant response element (ARE) signaling pathway (AID 743202; active means well fitted activation curve with a large enough effect in the signal ratio in the repeat runs, not every such curve was filed as active; the % refers to the signal ratio; further: potency means the concentration at half of the fitted maximal effect)
How it was run: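 ARE-bla HepG2 cells (beta-lactamase reporter under the antioxidant response element), plated 5 hours, then exposed to compounds 16 hours at 37 C. LiveBLAzer B/G FRET substrate added for 2 hours at room temperature; fluorescence intensity read.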

[18] = qHTS assay to identify small molecule agonists of the peroxisome proliferator-activated receptor delta (PPARd) signaling pathway - cell viability counter screen (AID 743211); further: nearly all actives have a fitted effect of over 55% in size; further: potency means the concentration at half of the fitted maximal effect
How it was run: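 Tox21 library compounds, delivered in DMSO, were incubated 17 h with PPARd-bla HEK293H cells; cytotoxicity was taken from CellTiter-Glo luminescence read 30 min after reagent addition.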

[19] = qHTS assay for small molecule agonists of the antioxidant response element (ARE) signaling pathway - cell viability counter screen (AID 743203; calls by dose curve; further: nearly all actives have a fitted effect of over 55% in size; further: potency means the concentration at half of the fitted maximal effect)
How it was run: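 ARE-bla HepG2 cells were plated, rested 5 h at 37C/5% CO2, then exposed to compounds in DMSO for 16 h. Viability was read as CellTiter-Glo luminescence after 30 min at room temperature, in the same wells as the ARE screen.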

[20] = molecular target: Peroxisome proliferator-activated receptor gamma (Homo sapiens) (UniProt P37231); test: qHTS assay to identify small molecule antagonists of the peroxisome proliferator-activated receptor gamma (PPARg) signaling pathway (AID 743191; calls by dose curve; further: series mostly up to about 63 µM; nearly all actives have a fitted effect of over 30% in size)
How it was run: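 GeneBLAzer PPARg UAS-bla HEK293H cells, 5 h post-plating, exposed to compounds 17 h at 37C. LiveBLAzer B/G FRET substrate added for 1 h at room temperature; beta-lactamase reporter read by fluorescence intensity.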

Measured: Potency

Peroxisome proliferator-activated receptor delta (Homo sapiens), sequence (Q03181 whole entry, looked up): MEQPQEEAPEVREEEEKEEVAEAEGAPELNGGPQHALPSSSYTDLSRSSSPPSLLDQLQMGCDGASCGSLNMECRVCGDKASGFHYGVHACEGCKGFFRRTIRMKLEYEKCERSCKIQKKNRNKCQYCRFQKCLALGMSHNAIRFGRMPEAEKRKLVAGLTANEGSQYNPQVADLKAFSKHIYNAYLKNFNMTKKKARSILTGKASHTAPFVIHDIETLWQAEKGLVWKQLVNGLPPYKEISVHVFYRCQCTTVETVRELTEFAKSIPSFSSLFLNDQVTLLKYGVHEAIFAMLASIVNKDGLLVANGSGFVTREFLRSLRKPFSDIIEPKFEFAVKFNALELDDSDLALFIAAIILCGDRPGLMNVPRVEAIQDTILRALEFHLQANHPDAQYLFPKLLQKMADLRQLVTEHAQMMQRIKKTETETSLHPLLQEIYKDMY
Vitamin D3 receptor (Homo sapiens), sequence (P11473 whole entry, looked up): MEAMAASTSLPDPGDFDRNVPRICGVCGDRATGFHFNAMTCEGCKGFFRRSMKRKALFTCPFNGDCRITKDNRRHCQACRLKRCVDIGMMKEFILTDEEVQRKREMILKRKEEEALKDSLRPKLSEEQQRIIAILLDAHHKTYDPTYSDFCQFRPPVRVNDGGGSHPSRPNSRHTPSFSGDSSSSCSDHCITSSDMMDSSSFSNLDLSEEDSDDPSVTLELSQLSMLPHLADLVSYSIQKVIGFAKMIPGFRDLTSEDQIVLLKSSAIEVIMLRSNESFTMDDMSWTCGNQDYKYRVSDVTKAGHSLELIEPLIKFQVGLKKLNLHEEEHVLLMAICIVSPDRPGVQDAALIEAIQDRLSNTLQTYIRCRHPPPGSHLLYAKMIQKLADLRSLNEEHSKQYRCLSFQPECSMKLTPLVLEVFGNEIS
Aryl hydrocarbon receptor (Homo sapiens), sequence (P35869 whole entry, looked up): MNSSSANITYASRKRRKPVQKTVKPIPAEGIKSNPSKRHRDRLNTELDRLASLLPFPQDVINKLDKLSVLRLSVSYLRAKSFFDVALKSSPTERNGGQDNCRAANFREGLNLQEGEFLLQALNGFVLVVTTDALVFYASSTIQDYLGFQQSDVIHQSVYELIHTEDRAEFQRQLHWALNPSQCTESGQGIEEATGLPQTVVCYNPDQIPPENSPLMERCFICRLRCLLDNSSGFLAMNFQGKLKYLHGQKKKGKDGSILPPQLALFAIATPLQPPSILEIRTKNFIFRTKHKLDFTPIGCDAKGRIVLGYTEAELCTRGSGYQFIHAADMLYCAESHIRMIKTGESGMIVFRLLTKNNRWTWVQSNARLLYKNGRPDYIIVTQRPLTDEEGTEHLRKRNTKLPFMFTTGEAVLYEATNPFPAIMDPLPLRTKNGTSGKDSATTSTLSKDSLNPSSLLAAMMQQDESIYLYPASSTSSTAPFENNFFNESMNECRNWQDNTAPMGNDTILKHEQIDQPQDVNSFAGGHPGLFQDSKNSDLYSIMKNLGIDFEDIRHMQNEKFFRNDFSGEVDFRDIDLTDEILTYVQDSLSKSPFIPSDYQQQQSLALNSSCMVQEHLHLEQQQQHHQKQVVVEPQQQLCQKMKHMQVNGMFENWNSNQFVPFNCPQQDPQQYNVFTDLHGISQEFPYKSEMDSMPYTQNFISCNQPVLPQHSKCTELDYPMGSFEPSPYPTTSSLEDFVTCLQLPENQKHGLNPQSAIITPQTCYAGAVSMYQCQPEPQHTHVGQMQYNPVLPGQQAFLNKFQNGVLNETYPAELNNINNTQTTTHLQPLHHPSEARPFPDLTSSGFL
Peroxisome proliferator-activated receptor gamma (Homo sapiens), sequence (P37231 whole entry, looked up): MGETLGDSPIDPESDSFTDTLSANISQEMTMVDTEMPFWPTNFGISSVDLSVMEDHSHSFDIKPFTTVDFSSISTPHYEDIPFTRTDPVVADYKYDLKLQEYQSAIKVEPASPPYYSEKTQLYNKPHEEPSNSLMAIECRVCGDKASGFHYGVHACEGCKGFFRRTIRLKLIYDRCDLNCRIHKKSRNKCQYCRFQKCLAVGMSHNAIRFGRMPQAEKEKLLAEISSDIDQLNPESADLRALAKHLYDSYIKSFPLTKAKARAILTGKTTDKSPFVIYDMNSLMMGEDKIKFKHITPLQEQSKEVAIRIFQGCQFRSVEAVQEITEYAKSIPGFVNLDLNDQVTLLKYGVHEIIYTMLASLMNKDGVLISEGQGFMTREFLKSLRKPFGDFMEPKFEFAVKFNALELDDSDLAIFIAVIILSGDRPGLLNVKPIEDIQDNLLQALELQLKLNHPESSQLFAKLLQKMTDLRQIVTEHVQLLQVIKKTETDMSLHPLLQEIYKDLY
Bile acid receptor (Homo sapiens), sequence (Q96RI1 whole entry, looked up): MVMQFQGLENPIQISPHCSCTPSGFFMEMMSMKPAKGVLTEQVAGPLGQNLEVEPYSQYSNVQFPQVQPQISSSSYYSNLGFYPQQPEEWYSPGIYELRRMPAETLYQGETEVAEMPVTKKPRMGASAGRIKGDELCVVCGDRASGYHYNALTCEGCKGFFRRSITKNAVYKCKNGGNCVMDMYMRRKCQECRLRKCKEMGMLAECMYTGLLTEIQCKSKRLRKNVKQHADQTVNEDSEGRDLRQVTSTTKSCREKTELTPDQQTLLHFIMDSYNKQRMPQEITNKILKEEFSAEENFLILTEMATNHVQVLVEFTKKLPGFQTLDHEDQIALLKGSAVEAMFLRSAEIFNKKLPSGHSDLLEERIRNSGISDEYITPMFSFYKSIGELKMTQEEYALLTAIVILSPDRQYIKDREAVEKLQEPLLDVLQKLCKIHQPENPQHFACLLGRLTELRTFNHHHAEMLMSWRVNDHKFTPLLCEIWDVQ

CCOC(=O)C(F)(F)F
inactive: [1] | [2] | [3] | [4] | [5] | [6] | [7] | [8] | [9] | [10] | [11] | [12] | [13] | [14] | [15] | [16]

CCc1c(C(=O)NN2CCCCC2)nn(-c2ccc(Cl)cc2Cl)c1-c1ccc(Br)cc1
active: [11] 24.5 µM | [13] 24.5 µM | [16] 19.5 µM
inactive: [1] | [2] | [5]

OCCN1CCN(CCCN2c3ccccc3C=Cc3ccccc32)CC1
inactive: [1] | [17] | [5] | [18] | [7] | [11] | [14] | [15] | [16]
active: [2] 10.6 µM and 26.6 µM

O=C1OC(=O)C2C3C=CC(C3)C12 (stereo not given)
inactive: [1] | [3] | [4] | [19] | [5] | [6] | [18] | [7] | [8] | [9] | [11] | [13] | [14] | [15] | [16]

O=C(O)c1ccc(-n2nc(-c3ccccc3O)nc2-c2ccccc2O)cc1
inactive: [1] | [2] | [18] | [7] | [8] | [13] | [14] | [15]

CCCCO
inactive: [1] | [2] | [4] | [19] | [5] | [6] | [18] | [10] | [11] | [13] | [14] | [15] | [16]

O=[N+]([O-])c1ccc(NCCO)c(OCCO)c1
inactive: [1] | [3] | [20] | [4] | [17] | [19] | [5] | [6] | [18] | [7] | [8] | [9] | [10] | [11] | [12] | [13] | [14] | [15] | [16]

CNCCCCOc1ccccc1Cc1ccccc1
inactive: [1] | [3] | [4] | [5] | [14]
active: [19] 29.8 µM | [18] 26.6 µM

O=C1OC(CN2CCOCC2)CN1/N=C/c1ccc([N+](=O)[O-])o1 (stereo not given)
inactive: [1] | [2] | [4] | [19] | [18] | [7] | [9] | [11] | [13] | [14] | [15] | [16]
active: [17] 29.8 µM

CCCCCCCCCc1ccc(OCCOCCO)cc1
inactive: [1] | [3] | [19] | [7] | [12] | [13] | [14] | [15]
active: [17] 1.62 µM | [5] 23 µM | [8] 20.5 µM | [16] 20.5 µM

O=S(c1cc(Cl)cc(Cl)c1O)c1cc(Cl)cc(Cl)c1O
inactive: [1] | [2]
active: [4] 26.6 µM | [19] 11.9 µM | [18] 23.7 µM

ClCCOCCOCCCl
inactive: [1] | [3] | [20] | [4] | [17] | [19] | [5] | [6] | [18] | [7] | [8] | [9] | [11] | [13] | [14] | [15] | [16]

Cc1oc(-c2ccccc2)nc1CCOc1cccc2c1ccn2CCC(=O)O
active: [3] 17.4 nM | [7] 8.71 µM
inactive: [1] | [4] | [19] | [5] | [18] | [8] | [9] | [13] | [14] | [16]

O=C(Nc1ccc(S(=O)(=O)N2CCOCC2)cc1)c1cc(Cl)ccc1NS(=O)(=O)c1ccc(Cl)s1
inactive: [1] | [2] | [5] | [9]
active: [19] 13.3 µM | [8] 13.3 µM | [11] 6.68 µM

CN(C)CCN(Cc1ccc(Cl)cc1)c1ccccn1
inactive: [1] | [3] | [4] | [17] | [5] | [6] | [7] | [9] | [10] | [12] | [13] | [14] | [15]

CCCCC(=O)OCC(=O)[C@H]1[C@H](C)C[C@H]2[C@@H]3C[C@H](F)C4=CC(=O)C=C[C@]4(C)[C@@]3(F)[C@@H](O)C[C@@]21C
inactive: [1] | [3] | [4] | [17] | [19] | [18] | [8] | [11] | [13] | [14] | [15] | [16]

c1ccc(-c2ccccn2)nc1
inactive: [1] | [2] | [4] | [19] | [5] | [18] | [7] | [8] | [9] | [11] | [13] | [14] | [15] | [16]

CCNc1cc(O)ccc1C
inactive: [2] | [4] | [19] | [5] | [6] | [7] | [9] | [10] | [11] | [13] | [14] | [16]
active: [1] 30.3 µM

CC(C)OC(=O)C(C)N(C(=O)c1ccccc1)c1ccc(F)c(Cl)c1 (stereo not given)
inactive: [1] | [3] | [20] | [4] | [19] | [5] | [6] | [7] | [8] | [11] | [13] | [15] | [16]
